FH mod = Identification of activators of human fumarate hydratase by quantitative high-throughput screening. 54,000 tested, 0.22% active. Fumarate hydratase, mitochondrial (Homo sapiens), P07954. AID 1347055, 2019. Potency, µM (titrated, usually from 79.9 µM), for inactives: top-dose activity change, negative = inhibition, actives largely listed as inhibitors. FH coupled MDH/diaphorase resazurin fluorescence, 15 min; note: % is set by controls: 0 for no effect and ±100 for the full control effect; the screen sought activators but most active calls are inhibition curves; nearly all actives have a fitted effect of over 45% in size
GALC G270D up = raises human GALC G270D mutant activity in cells; 145M-Twi-hGALC-G270D cells (Twitcher mouse brain line with human GALC G270D), HMU-beta-Gal fluorescence, 48 h; 45,000 tested, 0.1% active; P54803; Potency, µM (titrated, usually from 57.5 µM), most hits filed as activators; note: 0% is about no effect; nearly all actives have a fitted effect of over 65% in size
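Brain-derived Twitcher mouse 145M-Twi cells stably expressing human GALC-G270D or wild-type GALC, treated live, then residual GALC activity read by fluorescence of HMU-b-Gal substrate (0.1 mM final) in citrate-phosphate buffer pH 5.2 with sodium taurocholate. Signal increase indicates enhancement.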
NTMT1 inhibitor = inhibitors of human N-terminal methyltransferase NTMT1; 59,000 tested, 2.5% active; NTMT1 MTase-Glo SAH luminescence, purified enzyme; Potency, µM (series often up to 114 µM), for inactives: top-dose activity change, negative = inhibition, usual class: inhibitors; AID 1645870;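 note: plate controls were DMSO vehicle for no effect and no enzyme for full effect; nearly all actives have a fitted effect of over 65% in size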
Target sequence (Q9BV86 whole entry, looked up): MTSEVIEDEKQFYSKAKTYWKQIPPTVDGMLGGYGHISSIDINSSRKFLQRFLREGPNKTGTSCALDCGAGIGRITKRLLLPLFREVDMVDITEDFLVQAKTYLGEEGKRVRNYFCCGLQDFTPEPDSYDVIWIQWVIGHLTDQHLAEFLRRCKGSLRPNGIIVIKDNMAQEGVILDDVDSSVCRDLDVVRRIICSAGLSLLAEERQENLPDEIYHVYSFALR
Numbers without * were called inactive; i = inactive; ? = inconclusive; . = no result given; ! = a repeat was not active; [ ] = another dose, or the depositor's remark. This is one part of a sample in which hits are shown more often than they occur. Calls come from the whole dose curve; as a rule, active = well fitted curve in the direction sought with a large enough effect; inconclusive = small, poorly fitted or top-dose-only effect, or another doubt; inactive = no such curve, though single readings can be large; an effect the other way counts as inactive or inconclusive. Potency is the fitted concentration of half-maximal effect.

SMILES | FH mod | GALC G270D up | NTMT1 inhibitor
CC(C(=O)O)C1CCC2(C)C3C(=O)C=C4C(CCC(=O)C4(C)C)C3(C)CCC12C (stereo unspecified) | 1%[53.3 µM] | . | 10%[29.8 µM]
O=C(Nc1ncc([N+](=O)[O-])s1)c1cccs1 | 0%[53.3 µM] | i | 40µM*
Cc1ccc(NC(=O)c2cnn3c(-c4ccccc4)cc(C)nc23)cc1 | . | . | 17%
C[N+](C)(C)CC[N+]1(C)Cc2c(Cl)c(Cl)c(Cl)c(Cl)c2C1 | -8%[53.3 µM] | i | 7.9µM*
Cc1ccc(-c2ccc(=O)n(CC(=O)N(C)C(C)c3cccs3)n2)cc1 (stereo unspecified) | . | . | -2%
CC(C)(C)C[C@H]1N[C@@H](C(=O)NC2CCC(O)CC2)[C@H](c2cccc(Cl)c2F)[C@@]12C(=O)Nc1cc(Cl)ccc12 (stereo partly specified) | . | . | 24%
COc1ccc(C(=O)O)cc1Nc1nc2ccc(C)cc2n2cnnc12 | ? | i | 71µM*
CN(C)C/C=C/C(=O)Nc1cc2c(Nc3ccc(F)c(Cl)c3)ncnc2cc1O[C@H]1CCOC1 | . | . | 3.2µM*
CC(CC12CCCN1C(=O)C1CCCN1C2=O)OC(N)=O (stereo unspecified) | 10%[53.3 µM] | . | 7%[29.8 µM]
COc1ccccc1-c1cc2nc(C)c(CCC(=O)NCc3cccc(Cl)c3)c(C)n2n1 | ? | i | 89µM*
Cc1cc(N2CCN(C)CC2)nc2ccc(NC(=O)Nc3ccc(Cl)cc3)cc12 | -5% | i | -2%
O=C(N[C@H]1CCN(C(=O)c2cc(C(F)(F)F)cc(C(F)(F)F)c2)[C@H](Cc2ccc(Cl)cc2)C1)c1ccnc2ccccc12 | ? | . | -2%[29.8 µM]
COc1cc(C(N)=O)ccc1NC(=O)[C@@H]1N[C@@H](CC(C)(C)C)[C@@]2(C(=O)Nc3cc(Cl)ccc32)[C@H]1c1cccc(Cl)c1F | . | . | 5%
COc1cc2ncnc(Nc3ccc(NC(=O)c4ccccc4)cc3)c2cc1OC | -9% | . | 16%
CC(C)CN(CC(=O)N(CCCN1CCCC1=O)CC(N)=O)C(=O)CNCCc1ccccc1F | 13% | . | 15%
CC1CCN(C(c2ccc(F)cc2)c2ccc(C(C)C(=O)O)cc2-c2ccc(C(F)(F)F)cc2)CC1 (stereo unspecified) | -24% | . | 1%[57.5 µM]
CC(=O)OC1CCC2(C)C(CCC3(C)C2CC=C2C4C(C)C(C)CCC4(C)CCC23C)C1(C)C(=O)O (stereo unspecified) | -24%[53.3 µM] | . | ?
c1cncc(CNc2ncnc3ccc(-c4cccnc4)cc23)c1 | . | . | -4%[57.5 µM]
Cc1noc(C)c1-c1ccc2ncnc(NCc3ccc(Br)cc3)c2c1 | . | . | 9%
O=C(NCCCNc1nc(Nc2cccc(NC(=O)N3CCCC3)c2)ncc1I)c1cccs1 | -27% | . | 40µM*
Cc1cccn2c(=O)cc(CSc3nnc(NC(=O)COc4ccccc4)s3)nc12 | -29% | i | 40µM*
CC(C)C(=O)OC[C@@]1(N=[N+]=[N-])O[C@@H](n2ccc(N)nc2=O)[C@H](OC(=O)C(C)C)[C@@H]1OC(=O)C(C)C | 0% | . | 2%
CCOC(=O)c1c(C)oc2ncnc(Nc3ccc(OC)c(OC)c3)c12 | -1% | i | -5%
COc1ccc(Cc2nc3ccccc3[nH]c2=O)cc1 | 4% | i | 8%
CCC1CCCCN1CCCNC(=O)c1cc2c(=O)n(CC)c3ccccc3c2s1 (stereo unspecified) | -8% | i | ?
SMILES | FH mod | GALC G270D up | NTMT1 inhibitor
CC(C)(C)c1ccc(O)c(O)c1 | 40µM* | i | 4.5µM*
NC(=O)C1CCN(c2nc(-c3ccc(F)cc3)cs2)CC1 | . | . | 79µM*
CCCCCCCCCC(=O)N[C@@H](Cc1c[nH]c2ccccc12)C(=O)N[C@H](CC(N)=O)C(=O)N[C@@H](CC(=O)O)C(=O)N[C@@H]1C(=O)NCC(=O)N[C@@H](CCCN)C(=O)N[C@@H](CC(=O)O)C(=O)N[C@H](C)C(=O)N[C@@H](CC(=O)O)C(=O)NCC(=O)N[C@H](CO)C(=O)N[C@@H]([C@@H](C)CC(=O)O)C(=O)N[C@@H](CC(=O)c2ccccc2N)C(=O)O[C@@H]1C | 4%[20.6 µM] | . | 7%[57.5 µM]
Cc1cccc(-n2cnc3cc(C(=O)N4CCC(Br)CC4)ccc32)c1 | . | . | 2%[57.5 µM]
O=[N+]([O-])c1ccc(O)c2ncccc12 | ? | i | 18%
CNCCn1c(=O)c2cc(OC)c(OC)cc2c2cnc3cc4c(cc3c21)OCO4 | . | . | 15%[29.8 µM]
CCCn1cc2c(nc(NC(=O)Nc3ccc(OC)cc3)n3nc(-c4ccco4)nc23)n1 | -10% | . | 2%[57.5 µM]
Cc1c(C(=O)O)[nH]c2c1C(=O)CC(c1ccco1)C2 (stereo unspecified) | . | . | -3%[57.5 µM]
CCOc1ccccc1N1CC(c2nc3ccccc3n2CCCCOc2cc(C)ccc2C)CC1=O (stereo unspecified) | -15% | i | 89µM*
Cc1coc2c1CC1OC1(C)CCC1OC1(C)C2 (stereo unspecified) | -1% | . | 1%[57.5 µM]
Cc1sc(NC(=O)Cc2ccc3c(c2)OCO3)nc1-c1ccc2c(c1)CCN2C(=O)c1ccccc1Cl | . | . | 28%
O=S(=O)(c1ccc(Cl)cc1)N1CCN(c2ccnc3cc(Cl)ccc23)CC1 | -12% | . | 6%[57.5 µM]
COC(=O)c1ccc(NC(=O)CCc2c(C)nc3c(c2C)c(=O)n(C)c(=O)n3C)cc1 | 1% | i | 3%
CCc1ccc(-c2cc3c(N4CCN(c5ccccc5)CC4)nccn3n2)cc1 | -11% | i | 79µM*
COc1ccc(-c2oc3c(CC=C(C)C)c(OC4O[C@H](CO)[C@@H](O)[C@H](O)[C@H]4O)cc(O)c3c(=O)c2OC2O[C@@H](C)[C@H](O)[C@@H](O)[C@H]2O)cc1 (stereo partly specified) | . | . | 0%
CC1(C)CCC2(CC1)N[C@@H](C(=O)N[C@@H]1CC[C@@H](C(N)=O)OC1)[C@H](c1ccnc(Cl)c1F)[C@]21C(=O)Nc2cc(Cl)ccc21 | . | . | -5%
O=C(NCCN1CCCCC1)c1ccc(Cn2c(SCc3ccccc3)nc3cccnc32)cc1 | -12% | i | 40µM*
COc1cc(=C2C=c3ccccc3=N2)[nH]/c1=C/c1[nH]c(C)cc1C | . | . | 40µM*
CC1CC2OC3(OC2C(C)(C)O)C1C1(C)CCC24CC25CCC(O[C@@H]2OC[C@@H](O)[C@H](O)[C@H]2O)C(C)(C)C5CC=C4C1(C)C3O (stereo partly specified) | 0%[20.6 µM] | . | 10%[12.6 µM]
COC(=O)Nc1nc2ccc(C(=O)c3ccccc3)cc2[nH]1 | -6%[53.3 µM] | i | 30µM*!
CCOc1ccccc1N1CC(c2nc3ccccc3n2CCCOc2ccccc2OC)CC1=O (stereo unspecified) | ? | i | 3%
COc1ccc(CNC(=O)C2CCN(C(=O)c3cnn(-c4ccccc4)c3-n3cccc3)CC2)cc1 | 0% | i | 89µM*
CC1CCN(CCNC(=O)c2ccc(Cn3c(SCc4ccccc4)nc4cccnc43)cc2)CC1 | -1% | i | ?
Cc1nc2nc(C)c(CCC(=O)NCc3cccc(Cl)c3)c(C)n2n1 | -6% | i | -9%
O=C(NCc1ccccc1)c1ccc(NC(=O)N2CCSc3ncccc32)cc1 | -7% | i | 89µM*
SMILES | FH mod | GALC G270D up | NTMT1 inhibitor
O=C(Nc1ccc(Cl)c(Cl)c1)Nc1nnc(-c2cccnc2)s1 | . | . | 22µM*
CCCc1cc(C(=O)N[C@H](Cc2ccc(-c3cccc(OC(F)(F)F)c3)nc2)C(=O)N[C@@H]2CCNC2)sc1C | . | . | 56µM*
CC(=O)Nc1cc(Oc2ccc3c(nc(Nc4ccc(F)cc4F)n3C)c2C)ccn1 | . | . | 18%
CCC(C(=O)Nc1cccc(C#N)c1)n1c(=O)c(-c2ccccc2NC(C)=O)nc2ccccc21 (stereo unspecified) | ? | i | 4%
Cc1cc(-c2nnc3n2CCCCC3)c(C)n1-c1ccncc1 | . | . | 4%[57.5 µM]
CC1(C)CC(NC(=O)C(=O)Nc2ccc(Br)cc2)CC(C)(C)N1 | 5% | . | -2%[57.5 µM]
O=C(OCC12OC1C=CC(OC(=O)c1ccccc1)C2O)c1ccccc1 (stereo unspecified) | 3%[53.3 µM] | . | 11%[29.8 µM]
NCC1OC(OC2C(O)[C@@H](OC3C(O)C(N)CC(N)C3OC3OC(CO)C(O)C(O)C3N)O[C@@H]2CO)C(N)C(O)C1O (stereo partly specified) | -12%[53.3 µM] | . | .

Source: PubChem
